# About 79,000 compounds went through this panel and 15% of them were active in at least one assay; those are over-represented in the sample as a whole. A number with no mark means an inactive call. Activity calls are given as the source filed them. No stated cut-off is given here; in the data, active means growth inhibition above about 70%; inactive means the rest.
# Assay: NCI Yeast Anticancer Drug Screen. Data for the wt1 strain (AID 149);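 further: 0% = growth of vehicle-treated wt1 cultures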
# Details: S. cerevisiae wt1 strain (SPY 50644) growth inhibition, active compounds read high
# Method: Growth inhibition of yeast strains with defined genetic alterations is measured as a screen for potential anti-cancer activity. Selected strains with alterations in DNA damage repair or cell cycle control were exposed to compounds and growth inhibition was measured relative to vehicle treated controls. The strain used in this assay is wt1
SMILES,growth inhibition (at 1.2 µM),growth inhibition (at 3.7 µM),growth inhibition (at 11.0 µM),growth inhibition (at 33.0 µM),growth inhibition (at 100.0 µM)
Cc1cccc[n+]1C1CCc2c(ccc3ccccc23)C1=O (stereo not given),-2%,-4%,-1%,-3%,13%
O=C(NNc1ccccc1)C(O)C(O)C(O)C(O)C(O)CO (stereo not given),4%,12%,31%,52%,70% (active)
Nc1n[n+]([O-])c2ccc(Cl)cc2[n+]1[O-],8%,13%,31%,62%,84% (active)
O=C(NCCCNCCN1C(=O)c2cccc3cc([N+](=O)[O-])cc(c23)C1=O)c1cc(-c2ccccc2)nc2ccccc12,0%,-1%,-2%,-6%,96% (active)
N=C1N=Nc2nc(C3(c4nc5n(c4O)C(=N)N=N5)Cc4ccccc4C3=O)c(O)n21 (stereo not given),3%,7%,11%,23%,67%
COc1cc(CSc2ccc(O)cc2)cc(O)c1O,0%,0%,1%,-2%,-1%
Cc1cc(=O)oc2c(C)c3occc(=O)c3cc12,4%,-2%,0%,5%,23%
O=C1NC(SSC2=NNC3(C(=O)N2)c2ccccc2-c2ccccc23)=NNC12c1ccccc1-c1ccccc12,0%,0%,0%,1%,5%
